From PubChem BioAssay
Only some compounds are listed: those with a hit (about 6.1% of all), similar ones and a draw of the others.
VP16 counter: VP16 counterscreen qHTS for inhibitors of ROR gamma transcriptional activity; Drosophila S2 Gal4-VP16 UAS-luciferase, luminescence, 20 h; Potency, µM (series often up to 53.6 µM), without a hit: at the highest dose activity, negative = inhibition, actives largely listed as inhibitors; actives 3.5% (n = 310,000);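 note: Gal4-VP16 expression switched on by copper sulfate through the metallothionein promoter; % is set by controls: 0 for no effect and ±100 for the full control effect; nearly all actives have a fitted effect of over 50% in size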
ATXN2 expr inh: Primary qHTS for Inhibitors of ATXN expression; HEK-293 ATXN2-luciferase reporter, luminescence, 24 h; Potency, µM (series often up to 57 µM), for the others: at the highest dose activity change, negative = inhibition, actives largely listed as inhibitors; actives 0.72% (n = 360,000); note: % is set by controls: 0 for no effect and ±100 for the full control effect; nearly all actives have a fitted effect of over 55% in size
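qHTS (up to 57 uM final) was run with 24 h compound exposure of reporter cells at 37 °C. Each well was multiplexed: SteadyGlo luminescence measured ATXN2-luciferase expression after a fluorogenic Gly-Phe-AFC viability readout (25 uM final).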
HepG2 tox: qHTS for Inhibitors of TGF-b: Cytotox Counterscreen; HepG2 CAGA-GFP viability, ATP luminescence, 18 h; actives 0.76% (n = 410,000); Potency, µM (doses to about 46.1 µM), for the others: at the top dose activity change, negative = cytotoxicity, usual class: cytotoxic; AID 588856, 2011
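HepG2 CAGA-GFP cells (1000/well, DMEM with 1% FBS) received compound, then TGF-beta at 500 pg/mL final, and were incubated 18 hours at 37 degrees C. Viability was read by CellTiter-Glo luminescence. Media-only wells were set as complete cell-killing and DMSO as no toxicity.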
RORgamma inh: qHTS for inhibitors of ROR gamma transcriptional activity | Drosophila S2 Gal4-RORgamma UAS-luciferase reporter, 20 h | actives 5.4% (n = 310,000) | Nuclear receptor ROR-gamma (Mus musculus), P51450 | AID 2551, 2010 | Potency, µM (titrated, usually from 53.6 µM), without a hit: at the highest dose activity change, negative = inhibition, most hits filed as inhibitors; note: % is set by controls: 0 for no effect and ±100 for the full control effect; nearly all actives have a fitted effect of over 60% in size
Target sequence (P51450 whole entry, looked up, the tested form may be a part): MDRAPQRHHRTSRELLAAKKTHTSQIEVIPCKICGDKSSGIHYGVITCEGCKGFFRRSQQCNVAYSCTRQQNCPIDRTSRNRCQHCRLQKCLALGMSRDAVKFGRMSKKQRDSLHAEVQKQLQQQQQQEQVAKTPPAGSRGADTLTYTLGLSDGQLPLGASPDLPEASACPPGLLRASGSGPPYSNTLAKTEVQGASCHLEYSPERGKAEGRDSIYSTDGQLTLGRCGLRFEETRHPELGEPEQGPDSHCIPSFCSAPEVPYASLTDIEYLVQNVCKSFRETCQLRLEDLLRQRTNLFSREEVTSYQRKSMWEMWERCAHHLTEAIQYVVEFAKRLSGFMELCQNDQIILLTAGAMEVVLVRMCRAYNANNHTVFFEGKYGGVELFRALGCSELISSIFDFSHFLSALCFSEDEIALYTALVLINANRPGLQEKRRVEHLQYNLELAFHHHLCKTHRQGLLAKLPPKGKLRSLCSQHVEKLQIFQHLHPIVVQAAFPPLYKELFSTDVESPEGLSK
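Read-out: Photinus luciferase luminescence; inhibitors lower reporter signal. Insect Schneider cells with Gal4-ROR gamma fusion under metallothionein promoter, UAS reporter; 700 uM final copper sulfate induction, 20 hr, ambient temperature.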
S2 tox: Viability Counterscreen for Primary qHTS for Inhibitors of ATXN expression; Potency, µM (highest dose often 56.7 µM), actives largely listed as cytotoxic; actives 0.49% (n = 400,000); S2 cells (HEK-293 line with an ATXN2-luciferase reporter) viability, CellTiter-Fluor protease fluorescence, 24 h; AID 651635, 2014; note: nearly all actives have a fitted effect of over 40% in size
TGFb SMAD3 inh: qHTS for Inhibitors of TGF-b; HepG2 CAGA-GFP TGF-b/SMAD3 reporter, GFP fluorescence, 18 h; TGF-beta stimulated, 500 pg/mL final; Potency, µM (series often up to 46.1 µM), inactives show top-dose activity, negative = inhibition, most hits filed as inhibitors; actives 1.2% (n = 410,000); note: % is set by controls: 0 for no effect and ±100 for the full control effect; nearly all actives have a fitted effect of over 65% in size
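Inhibition was scored as loss of TGF-beta-induced (500 pg/mL final, 18 hours, 37 degrees C) GFP in HEPG2 cells carrying a CAGA-GFP reporter, in DMEM with 1% FBS. Well GFP was summed per cell; Activity was normalised to unstimulated and stimulated DMSO wells, then concentration-response fitting.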
The depositor's hits bear a star; i = inactive; ? = inconclusive; nt = not tested or not shown. Calls come from the whole dose curve; as a rule, active = well fitted curve in the direction sought with a large enough effect; inconclusive = small, poorly fitted or top-dose-only effect, or another doubt; inactive = no such curve, though single readings can be large; an effect the other way counts as inactive or inconclusive. Potency is the fitted concentration of half-maximal effect.

SMILES	VP16 counter	ATXN2 expr inh	HepG2 tox	RORgamma inh	S2 tox	TGFb SMAD3 inh
CN1CCN(/N=C/c2ccc(N(c3ccccc3)c3ccccc3)cc2)CC1	1%	0.84µM*	4%	28%	nt	2µM*
Cc1cc(=O)[nH]c(-n2nc(C)cc2C)n1	3.2µM*	-20%	-16%	1.6µM*	i	-9%
CC(OC(=O)CCCSc1nc2ccccc2s1)C(=O)NC(N)=O (centres undefined)	4µM*	-16%	4%	4.5µM*	i	-5%
O=C1NC(=Nc2cccc(Cl)c2)SC1Cc1cccc(Cl)c1Cl (centres undefined)	?	-20%	-4%	?	i	-16%
CNC(=O)NC(=O)COC(=O)CCCSc1nc2ccccc2s1	?	?	-1%	?	i	?
CC(/C=N\NC(=O)c1cc(C)oc1C)=C\c1ccccc1	?	15%	-18%	6.3µM*	i	2%
CS(=O)(=O)Nc1ccccc1C(=O)Nc1cccc(Cl)c1	?	-6%	-22%	?	i	?
CCOC(=O)c1sc(NC(=O)c2ccc(S(=O)(=O)N(C)C)cc2)nc1C	-28%	-13%	5%	0.25µM*	i	-2%
COc1cc2ccccc2cc1C(=O)NNC(=O)c1ccccc1O	?	nt	nt	11µM*	nt	nt
OC[C@@H](O)COc1cccc2ccccc12	-21%	nt	nt	21%	nt	nt
O=C(/C=C/c1ccc(Br)cc1)NC(=S)N1CCOCC1	0.4µM*	3%	-3%	0.71µM*	i	-3%
COc1cc(C(C)=O)ccc1OCC(=O)Nc1ccc(C)c(S(=O)(=O)N2CCCCCC2)c1	nt	28µM*	-31%	nt	?	?
CCOC(=O)c1cc(-c2ccccc2)sc1NC(=S)Nc1cc(C)ccn1	2.2µM*	-7%	-1%	1µM*	i	-39%
CCCCOC(=O)Nc1nc2ccccc2s1	-19%	34%	1%	?	i	1%
COc1ccc(CC(=O)NNC(=S)Nc2ccccc2)cc1Br	?	3%	-14%	13µM*	i	1%
CC(=O)OCC1OC(n2cc(F)c(=O)[nH]c2=O)C(OC(C)=O)C1OC(C)=O (centres undefined)	nt	nt	-9%	nt	i	?
O=C(Nc1ccccc1F)c1oc2ccccc2c1NC(=O)c1c(F)cccc1F	nt	6%	-33%	nt	i	?
CCCc1ccc(-c2cc(C(=O)NN3CCOCC3)c3ccccc3n2)cc1	-17%	20%	-2%	-11%	i	0%
O=C(Nc1ccccc1Oc1ccccc1)C1CCCC1	-5%	-13%	-5%	13%	i	-4%
O=C(Cc1ccccc1)Nc1nc2ccccc2s1	?	68%	-18%	33%	i	13%
CCc1cccc(NC(=O)C(Cc2ccccc2)NS(=O)(=O)c2ccc3c(c2)c(=O)n(C)c(=O)n3C)c1 (centres undefined)	nt	-32%	-31%	nt	i	4.5µM*
COc1cccc(C=C2Cc3ccccc3C2=O)c1	nt	51%	-25%	nt	?	5%
CCOc1ccc2[nH]c3c(NCCC(C)C)ncnc3c2c1	4.5µM*	?	-35%	?	i	?
CC(=O)Nc1ccc(-c2cc(C(=O)O)c3ccccc3n2)cc1	?	?	-3%	10µM*	i	-4%
Fc1ccc2cnc(-c3ccccc3)c(-c3ccc(C(F)(F)F)cc3)c2c1	nt	41%	-33%	nt	i	-2%
